The campaign covered roughly 290,000 compounds. About 670 (0.23%) were called active. This is one part of a sample in which actives are shown more often than they occur.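 How the source made its calls: active means inhibition above a per-plate limit of that plate's mean compound inhibition plus 3 SD (cut at about 60% in these data); inactive means the rest.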
Assay: KLF5 expression inhibitors, primary screen, DLD-1 cells, luminescence (AID 1700);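 further: 0% = DMSO wells and 100% = LY294002 at 200 µM; higher means less KLF5 promoter-driven luciferase light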
Details: DLD-1 KLF5 promoter-luciferase reporter, at 5 µM, stronger effect = higher value
With `CCCCCCCCCCCCn1ccc(=N)cc1` the inhibition was 75.9% (active). In the case of `COc1cc2nc(N3CCN(C(=O)[C@@H]4CCCO4)CC3)nc(N)c2cc1OC`, the inhibition is reported as -16.5% (inactive). For `O=C1NC(=O)C(CCc2ccccn2)(Cc2cccc(Cl)c2Cl)C(=O)N1c1ccc(Br)cc1` (stereo not given), the inhibition was -5.72% (inactive). In the case of `COc1ccc(N2C(=O)/C(=C/c3ccco3)C(=O)NC2=S)cc1`, the inhibition is reported as -5.05% (inactive). For `CCN(CC)c1ccc([N+](=O)[O-])c2cccnc12`, the inhibition was -21% (inactive).

— PubChem BioAssay AID1700 (The Scripps Research Institute Molecular Screening Center, 2009)
